D1 antag = Antagonist of Human D 1 Dopamine Receptor: qHTS; 3.2% of 360,000 active; D(1A) dopamine receptor (Homo sapiens), P21728; activity change, negative = inhibition, % at 10 µM; HEK293 TREx D1 cells, calcium flux, dopamine EC80; stronger effect = lower value; AID 504652, 2011; in the data active = activity change below about -30%; note: % is set by controls: 0 for no effect and ±100 for the full control effect
Target sequence (P21728 whole entry, looked up): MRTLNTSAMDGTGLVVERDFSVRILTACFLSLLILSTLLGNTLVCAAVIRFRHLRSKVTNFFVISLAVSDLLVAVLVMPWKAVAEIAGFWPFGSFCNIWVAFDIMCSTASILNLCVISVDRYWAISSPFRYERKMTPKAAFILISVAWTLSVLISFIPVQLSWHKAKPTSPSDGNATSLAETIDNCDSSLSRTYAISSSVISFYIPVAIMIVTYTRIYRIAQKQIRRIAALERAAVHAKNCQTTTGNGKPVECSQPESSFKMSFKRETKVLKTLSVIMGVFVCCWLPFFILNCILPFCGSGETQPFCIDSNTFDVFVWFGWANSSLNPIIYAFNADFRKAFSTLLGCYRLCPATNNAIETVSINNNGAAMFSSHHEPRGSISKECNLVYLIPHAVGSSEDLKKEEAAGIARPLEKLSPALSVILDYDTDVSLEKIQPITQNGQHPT
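Cells carrying a force-coupled, tetracycline-inducible human D1 receptor report calcium flux. Each well gets a 10 s baseline, compound with 180 s monitoring, then an EC80 dopamine stimulus with a second 180 s kinetic read.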
DRD3 antagonist = qHTS of D3 Dopamine Receptor Antagonist: qHTS; D(3) dopamine receptor (Homo sapiens), P35462; D3R cells, DiscoveRx beta-arrestin luminescence, antagonist mode; stronger effect = lower value; max response, negative = inhibition, %; 2.5% of 360,000 active; in the data active = max response below about -50%; inconclusive = no clear call, values can overlap the other calls; note: % is set by controls: 0 for no effect and ±100 for the full control effect
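Cells plated overnight at 1500 cells/well, then exposed to library compounds with dopamine controls for 90 minutes at 37 degrees C. DiscoveRx reagent added for 30–60 minutes at room temperature; luminescence read, quantitative HTS format.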
D1 agonist = Allosteric Agonists of the Human D1 Dopamine Receptor: qHTS; D(1A) dopamine receptor (Homo sapiens), P21728; 1% of 360,000 active; activation, % at 2 µM; HEK293 T-REx D1 cells, calcium flux, agonist mode; in the data active = activation above about 30%; note: 0% is about no effect
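Agonism was scored from calcium flux recorded over 180 s (1 read/s) after pintool compound addition, following a 10-cycle baseline. Cells were inducible force-coupled HEK293 TREx D1, plated overnight at 30 C and loaded with no-wash calcium dye.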
D1 potentiator = Potentiators of Human D1 Dopamine Receptor: qHTS | D(1A) dopamine receptor (Homo sapiens), P21728 | potentiation, % at 10 µM | 0.036% of 360,000 active | AID 504651, 2011 | HEK293 TREx D1 cells, calcium flux, dopamine EC20 potentiation; in the data active = potentiation above about 30%; note: 0% is about no effect
D3 ag = qHTS of D3 Dopamine Receptor Agonist: qHTS; D3R DiscoveRx beta-arrestin cells, luminescence, 90 min; max activation, %; 0.58% of 410,000 active; in the data active = max activation above about 30%; note: 0% is about no effect
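Cells at 1500/well, incubated overnight, then treated with pinned compounds (dopamine as control) for 90 min at 37 degrees C. DiscoveRx reagent added for 30 - 60 minutes at room temperature; luminescence read.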
* hit, by the source's call; u = inconclusive; x = no result given; ! = a repeat was not active. Shown are actives, neighbours in structure and some others; about 6% of the full set was active somewhere.

SMILES	D1 antag	DRD3 antagonist	D1 agonist	D1 potentiator	D3 ag
CC(C)CCNC(=O)CN1C(=O)CSc2ccc(S(=O)(=O)N3CCCCC3)cc21	-3.9	x	-1.8	-0.8	-8.3
COc1ccccc1NC(=O)C1CCN(S(=O)(=O)c2ccc3[nH]c4c(c3c2)CCCCC4)CC1	14.3	x	3.4	-3.4	-1.0
COc1ccc(Cl)cc1NC(=O)Cn1c(=O)n(CCC(=O)NCc2ccc3c(c2)OCO3)c(=O)c2ccccc21	-27.5	x	3.0	-0.5	7.1
Cc1oc(-c2cccc(Cl)c2)nc1CN1CCC(C(=O)NC2CC2)CC1	4.9	12.2	2.9	-3.9	3.7
O=S(=O)(NC1CCCC1)c1cccc(-c2nnc(-c3ccccc3)o2)c1	-12.1	10.5	8.6	4.3	19.7
CC#CC(=O)NC1CCCN(C2Cc3ccccc3C2)C1 (configuration not stated)	-2.1	0.9	4.4	-0.6	2.4
CC1CCc2sc(C(=O)NN=C3CCC(c4ccccc4)CC3)cc2C1 (configuration not stated)	4.2	-1.3	1.3	4.0	-5.4
O=S(=O)(c1ccc(Br)cc1)N1CCCN(Cc2cccc(F)c2)CC1	5.3	-10.0	6.5	-2.8	-8.4
CC(=C/c1ccccc1)/C=N/NC(=O)CSc1nc(C)cc(C)n1	-33.9*	13.5	8.6	-9.1	-0.4
O=C(Cn1c(=O)n(-c2ccc(F)cc2)c(=O)c2sc3ccccc3c21)N1CCCC1	4.7	x	-0.7	-0.6	-3.1
COc1ccccc1N1CCN(c2ccc(-c3nc(-c4ccccc4)no3)cc2[N+](=O)[O-])CC1	9.1	x	0.3	2.5	7.3
CN(CC(=O)Nc1ccc(Cl)c(C(F)(F)F)c1)C(=O)c1ccc(OCC2CCCO2)cc1 (configuration not stated)	-48.9*	-1.7	3.4	-19.6	2.0
O=C(O)c1ccc(Cn2c(SCc3cc(=O)n4cc(Br)ccc4n3)nc3ccsc3c2=O)cc1	-30.8*	x	1.3	4.7	x
Cc1cc(Nc2cccc([N+](=O)[O-])c2)n2c(nc3ccccc32)c1C#N	-34.8*	-93.1*	26.1	-7.3	3.5
NC(=S)NS(=O)(=O)c1ccc(N)cc1	x	x	x	x	2.5
O=S(=O)(c1ccc2ccccc2c1)N1CCN(C2CCN(Cc3ccccc3)CC2)CC1	5.1	-61.4*	5.3	-3.8	-25.8
COc1ccc(C)cc1NC(=O)CCN1CCN(c2ccccc2)CC1	-15.3	u	0.1	-5.7	39.3*
CCCCN(C)c1ncnc2c1cnn2-c1cccc(Cl)c1	2.8	x	-0.3	-0.5	-2.6
Cc1cccc(N(C)C(=O)c2cc(S(=O)(=O)N3CCc4ccccc43)cn2C)c1	-4.3	16.7	1.9	-3.7	-1.6
OC[C@@H]1[C@@H](c2ccccc2)C(c2ccc(F)cc2)=NN1c1ccccc1	x	72.3	x	x	37.7*
COc1ccc(N(CC(=O)N/N=C/c2ccc(-c3ccc([N+](=O)[O-])cc3)o2)S(=O)(=O)c2ccc(C)cc2)cc1	7.9	-18.3	73.1*	-10.1	7.3
S=c1[nH]nc(-c2ccccn2)n1/N=C/c1ccccc1	0.4	-52.0*	2.3	-1.6	-3.4
CCn1ccc2c(OCC(=O)Nc3ccc(C(C)=O)cc3)cccc2c1=O	x	x	-3.0	-0.5	0.9
COc1c(CC=C(C)C)cc(C2CC(=O)c3c(O)cc(O)cc3O2)c(CC=C(C)C)c1O (configuration not stated)	x	9.9	x	x	-10.0
Cc1ccc(NC(=O)Cc2ccc([N+](=O)[O-])cc2)c(Br)c1	-44.8*	0.0	15.6	-2.9	-0.6
SMILES	D1 antag	DRD3 antagonist	D1 agonist	D1 potentiator	D3 ag
O=C(COC(=O)CCc1nc2ccccc2s1)Nc1cccc(S(=O)(=O)N2CCOCC2)c1	-43.6*	-12.4	4.2	-6.8	2.5
COc1ccc(N(Cc2ccccc2)C(=O)c2nc(S(C)(=O)=O)ncc2Cl)cc1	-3.8	x	-0.5	-3.0	-27.1
Cc1c(O)ccc2cc(S(=O)(=O)c3ccccc3)c(=O)oc12	-2.3	55.0	31.6*	1.1	9.8
O=C(NCCN1C(=O)S/C(=C\c2ccc(F)cc2)C1=O)C1CCN(S(=O)(=O)c2cccs2)CC1	-14.6	-1.8	15.0	-2.8	-14.3
COc1ccc(OC(C)C(=O)NCc2nc(-c3cccc(C)c3)no2)cc1 (configuration not stated)	-1.6	x	6.2	-2.6	-7.9
Cc1ccc(Nc2cc(C)nc3ccc(C)cc23)cc1	-33.0*	-6.0	4.2	-6.3	-7.5
Cc1cccc(N2CCN(S(=O)(=O)c3cc(Cl)ccc3Cl)CC2)c1C	-4.0	x	1.5	-1.8	65.1*
Cc1ccc(C)c(N2CCN(C(=O)CCc3nc(-c4ccccc4C(F)(F)F)no3)CC2)c1	x	108.2	x	x	38.7*
CCCCCc1c2c(cc(O)c1C(=O)O)OC(=O)c1c(cc(OC)cc1C(=O)CCCC)O2	-31.2*	9.3	11.0	-1.0	2.6
Cc1cc(N2CCN(C)CC2)ccc1NC(=O)c1cccc(S(=O)(=O)N2CCc3ccccc3C2)c1	-87.3*	0.5	15.7	-12.4	2.9
Cc1cc2c(s1)c1cnn(Cc3cccc(F)c3F)c(=O)c1n2C	-9.5	x	0.7	4.9	x
CN(C)c1ccc(Nc2cc(Cl)ncn2)cc1	-3.9	6.2	0.0	-11.7	13.6
O=C(C[n+]1cccc(CNC(=O)c2ccc(OC(F)F)cc2)c1)Nc1cc(C(F)(F)F)ccc1Cl	-22.7	-63.9*	-0.3	-10.6	-24.0
CCCC(=O)Nc1ccc(C(=O)NCc2ccccc2Cl)cc1	-0.9	4.9	0.3	-6.7	-2.3
Cc1ccc(C(C)C)c(OC(C)C(=O)NCC2(N(C)C)CCCCC2)c1 (configuration not stated)	13.5	x	15.9	1.5	-11.3
Cc1cccc(-c2noc(CN(C(C)C)S(=O)(=O)c3ccc(Br)cc3)n2)c1	-15.1	x	34.4*	6.5	-8.3
Nc1ccc2c(c1)Nc1ccccc1CC2	-30.7*	5.5	-0.1	-7.0	3.5
O=C(CCC(=O)N1CCCC1)Nc1ccc(Cl)c(Cl)c1	-32.8*	-20.2	-0.3	-0.9	-4.6
O=C(Nc1nnc(S(=O)(=O)N2CCCCCC2)s1)c1ccccc1Cl	-40.7*!	13.5	8.0	-6.7	-0.4
S=C(NCc1ccncc1)Nc1ccccc1	x	-5.6	-1.0	-4.6	-3.5
Cc1cccc(NC(=O)c2cc(-c3ccc4c(c3)OCCO4)on2)c1	-65.8*	x	34.6*	-1.3	-18.4
CCOc1cc(C(=O)NCCC(=O)N2CCC3(CC2)NCCc2[nH]cnc23)cc(OCC)c1OCC	-10.4	7.2	2.3	-5.6	2.3
CCN(c1ccc(N=Cc2c(O)n(Cc3ccc(OC)cc3)c(=O)c3ccccc23)cc1)C(C)C	-1.1	-10.9	57.5*	4.8	-1.9
